Experimental findings from paper PMC4552634, “A New Set of Chemical Starting Points with Plasmodium falciparum Transmission-Blocking Potential for Antimalarial Drug Discovery” (PLoS ONE, 2015) are described below.

The campaign covered roughly 13,000 compounds. About 3,200 (25%) showed an effect of 50% or more. The list shows a part of the results.

This assay deals with P. falciparum stage V gametocytes. More on the design: BacTiter-Glo ATP luminescence viability of purified stage V gametocytes in 384-well plates, per cent inhibition versus DMSO. The following applies: 48 h, 5 µM; inhibitor.
A word on the % Inhibition: it is the change of the read-out against control, counted positive when it falls. As to `Cc1cc(C)c(C)c(OCCCON2C(N)=NC(N)=NC2(C)C)c1C` [TCMDC-131791], the “% Inhibition” value is -4.975%. With `CS(=O)(=O)NCCCNCc1cccc(-c2ccc(-c3nc4ccccc4[nH]3)s2)c1.O=C(O)C(F)(F)F` [TCMDC-133088], the “% Inhibition” value was 4.156%. With `COc1c(C2CCN(CCCCNC(=O)c3cc(-c4ccc(C#N)cc4)n[nH]3)CC2)ccc2c1CCCC2` [TCMDC-134659], the “% Inhibition” value came out at -32.94%. The same measure for `CCN(CC)CCNc1ccnc2[nH]c3ccc(C)cc3c12` [TCMDC-131833]: -0.1276%; for `CCc1cccc(OCCCON2C(N)=NC(N)=NC2(C)C)c1` [TCMDC-131306]: 2.586%. The same measure for `O=C(Nc1cccc(N2CCC(NCCCc3ccncc3)CC2)c1)c1cccc(C(F)(F)F)c1` [TCMDC-124659]: 7.336%. `O=C(C=Cc1ccc(Cl)c(Cl)c1)NCCCCCN1CCC(CCNC(=O)c2sc3ccccc3c2Cl)CC1` [TCMDC-139567]: the “% Inhibition” value was 38.26%. `O=C(/C=C/c1ccc(Cl)c(Cl)c1)N1CCN(C(=O)Nc2cccc(C(F)(F)F)c2)CC1` [TCMDC-135944]: the “% Inhibition” value turned out to be -35.14%. Regarding `COc1cccc2cc(C(=O)N[C@@H](CC(C)C)C(=O)N[C@H](C=NN3CCOC3=O)CC(C)C)oc12` [TCMDC-136064], the “% Inhibition” value is on record as 12.6%. For the molecule `c1ccc(Oc2ccc(Nc3ccnc(Nc4ccc(OCCN5CCCCC5)cc4)n3)cc2)cc1` [TCMDC-138583], the “% Inhibition” value is -73.3%. Next, `CCCCCN1CCC(NS(=O)(=O)c2cccc(C(=O)Nc3ccc(C(F)(F)F)cc3)c2)C1` (centres unmarked) [TCMDC-132486]: -23.98%; `N=C(N)NCCN(Cc1ccccc1)c1ccc(Cl)cc1` [TCMDC-131838]: 72.85%.

For the molecule `COc1ccc(Cc2c(C)nc3nc(N)nc(N)c3c2C)cc1` [TCMDC-137660], the “% Inhibition” value is on record as 3.866%. The same measure for `COc1ccc2ncc(F)c(CCN3CC(O)C(CNCc4ccc5oc(=O)ccc5c4)C3)c2n1` (stereo not drawn) [TCMDC-136499]: 11.09%; for `CCCCOc1ccc(CNCCCCCCNCc2ccc(OCCCC)c3ccccc23)c2ccccc12` [TCMDC-137281]: 121.9%; for `O=C(NCCCCN1CCC(c2ccc3c(c2OC(=O)c2ccc(NC(=O)c4ccc(Cl)cc4)cc2)CCCC3)CC1)c1ccc(NC(=O)c2ccc(Cl)cc2)cc1` [TCMDC-138644]: 102.3%.

With `CC(NCCC1CCC(NC(=O)N[C@H](C)C(O)(c2ccccc2)c2ccccc2)CC1)c1cccc2ccccc12` (stereo partly drawn) [TCMDC-136378], the “% Inhibition” value turned out to be 64.1%. The same measure for `Cc1cccc2[nH]c(-c3cccc(-c4ccc(NC(=O)C(C)CN5CCN(C)CC5)cc4)c3)nc12` (centres unmarked) [TCMDC-137151]: 58.09%; for `Nc1nc(N)c2c(Cc3ccc(Br)cc3)cccc2n1` [TCMDC-137800]: 14.7%; for `Cc1nn(-c2ccccc2)nc1C(=O)N(Cc1ccc(-c2ccc(CNCCc3ccc(S(C)(=O)=O)cc3)cn2)cc1)C(C)CN(C)C` (stereo not drawn) [TCMDC-141524]: 25.84%. As to `CC(=O)Oc1c(C2CCN(CCCCNC(=O)c3ccc(-c4ccc(C#N)cc4)cc3)CC2)ccc2c1CCCC2` [TCMDC-138650], the “% Inhibition” value is -28.73%.

Regarding `CN(C)c1ccc(C2c3nc[nH]c3CCN2C(=O)Nc2cccc([N+](=O)[O-])c2)cc1` (stereo not drawn) [TCMDC-141569], the “% Inhibition” value is reported as 12.33%.

Regarding `COc1cccc(C(=O)OC2=C3CCC(=O)C3(C)CCC2=O)c1` (centres unmarked) [TCMDC-131633], the “% Inhibition” value amounted to 39.81%. With `CO/C(=C\C=C\c1cc2cc(Cl)c(Cl)cc2[nH]1)C(=O)NCCCN1CCCC[C@@H]1C` [TCMDC-139059], the “% Inhibition” value is 70.67%. Next, `COc1ccc(CNC(=O)c2cnc3c(O)cccc3c2Nc2cccc(NC(=O)c3ccc(Cl)c(Cl)c3)c2)cc1.O=C(O)C(F)(F)F` [TCMDC-139607]: 97.23%; `Fc1cc(Cl)ccc1Nc1ccnc2cc(-c3scnc3CNCCN3CCOCC3)ccc12` [TCMDC-138442]: 15.08%.
